In PubChem BioAssay AID1159580 (chemical genetic matrix, 2015):
Values joined by “and” are separate entries in the source; they are usually repeats but may differ in a detail not shown here. Equal values may be shown once. Out of some 5,500 compounds screened, about 2,000 (36%) were called active. Roughly 18% stayed inconclusive and do not appear here. Rule as the data show it: active = normalized growth mostly below about 0.91 (no sharp cut-off); inconclusive = no clear call, values can overlap the other calls; inactive = mostly above about 0.92. This is one part of the list.

Experiment: chemical genetic growth profiling, strain panel (AID 1159580);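 also: tested at 20 µM; growth read once vehicle control cultures reached saturation at 30 °C; 1 = growth at the plate median or of vehicle wells; lower values mean less growth of the strain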
Details: S. cerevisiae deletion strains, growth OD
[1] = locus YAL013W, strain DEP1, hits give low values
[2] = locus YMR307W, strain GAS1, hits give low values
[3] = locus YNL322C, strain KRE1, hits give low values

Measured: normalized growth

NC(N)=N[C@@H](CCC(=O)O)C(=O)O
inactive: [1] 1.03 | locus YAL040C, strain CLN3, hits give low values 1.09 | locus YCL061C, strain MRC1 (second series), hits give low values 1.01 | locus YDR363W, strain ESC2, hits give low values 1.02 | locus YER002W, strain NOP16, hits give low values 1 | [2] 1.01 | locus YNL128W, strain TEP1, hits give low values 1 | locus YNL153C, strain GIM3, hits give low values 1.02 | locus YNL175C, strain NOP13, hits give low values 1.01 | locus YNL197C, strain WHI3, hits give low values 1.02 | locus YNL224C, strain SQS1, hits give low values 1 | [3] 1.02 | locus YOR083W, strain WHI5 (second series), hits give low values 1.04

C[N+]1(C)C2CC[C@H]1CC(OC(=O)C(O)c1ccccc1)C2 (stereo partly drawn)
inactive: [1] 0.996 | locus YAL021C, strain ccr4, hits give low values 1.02 | locus YAL026C, strain drs2, hits give low values 1 | locus YAL030W, strain snc1, hits give low values 0.999 | locus YBL061C, strain skt5, hits give low values 1 | locus YBR009C, strain hhf1, hits give low values 0.996 | locus YBR021W, strain FUR4, hits give low values 0.985 | locus YBR023C, strain chs3, hits give low values 0.992 | locus YBR171W, strain sec66, hits give low values 1 | locus YBR229C, strain ROT2, hits give low values 0.996 | locus YBR231C, strain swc5, hits give low values 1 | locus YBR279W, strain paf1, hits give low values 1.01 | locus YCL011C, strain gbp2, hits give low values 0.984 | locus YCL016C, strain dcc1, hits give low values 0.971 | locus YCL029C, strain bik1, hits give low values 0.995 | locus YCL061C, strain MRC1, hits give low values 0.998 | locus YCL069W, strain vba3, hits give low values 0.996 | locus YCR088W, strain abp1, hits give low values 0.993 | locus YDL005C, strain med2, hits give low values 0.991 | locus YDL035C, strain GPR1, hits give low values 0.993 | locus YDL040C, strain nat1, hits give low values 0.997 | locus YDL074C, strain BRE1, hits give low values 1.01 | locus YDL101C, strain DUN1, hits give low values 0.996 | locus YDL134C, strain PPH21, hits give low values 1.01 | locus YDL185W, strain tfp1, hits give low values 1.01 | locus YDL192W, strain arf1, hits give low values 1.02 | locus YDR001C, strain nth1, hits give low values 0.993 | locus YDR069C, strain doa4, hits give low values 1.02 | locus YDR101C, strain arx1, hits give low values 0.976 | locus YDR137W, strain rgp1, hits give low values 0.992 | locus YDR159W, strain sac3, hits give low values 1.03 | locus YDR162C, strain NBP2, hits give low values 0.997 | locus YDR195W, strain ref2 1.01 | locus YDR297W, strain sur2, hits give low values 1 | locus YDR318W, strain mcm21, hits give low values 1.02 | locus YDR334W, strain swr1, hits give low values 1 | locus YDR335W, strain msn5, hits give low values 1 | locus YDR388W, hits give low values 1.01 | locus YDR392W, strain spt3, hits give low values 0.94 | locus YDR502C, strain sam2, hits give low values 1.02 | locus YEL003W, strain gim4, hits give low values 1.01 | locus YEL037C, strain rad23, hits give low values 1 | locus YEL061C, strain CIN8 (second series), hits give low values 1 | locus YEL061C, strain CIN8, hits give low values 0.995 | locus YER015W, strain faa2, hits give low values 1 | locus YER016W, strain bim1, hits give low values 1.01 | locus YER110C, hits give low values 1.02 | locus YER111C, strain swi4, hits give low values 0.997 | locus YER155C, strain BEM2 (second series), hits give low values 1 | locus YER155C, strain BEM2, hits give low values 0.988 | locus YER167W, strain BCK2, hits give low values 0.977 | locus YFR010W, strain ubp6, hits give low values 1 | locus YGL078C, strain dbp3, hits give low values 1.03 | locus YGL086W, strain mad1, hits give low values 1 | locus YGL167C, strain pmr1, hits give low values 1.01 | locus YGL173C, strain kem1, hits give low values 1.01 | locus YGL227W, strain vid30, hits give low values 0.988 | locus YGL240W, strain doc1, hits give low values 1.01 | locus YGL248W, strain PDE1, hits give low values 0.999 | locus YGL253W, strain hxk2, hits give low values 1 | locus YGR135W, strain pre9, hits give low values 1.04 | locus YGR229C, strain SMI1, hits give low values 0.976 | locus YGR252W, strain gcn5, hits give low values 1.03 | locus YHR013C, strain ard1, hits give low values 0.999 | locus YHR027C, strain rpn1, hits give low values 1.01 | locus YHR030C, strain SLT2, hits give low values 0.978 and 0.976 | locus YHR079C, strain IRE1 (second series), hits give low values 1.01 | locus YHR079C, strain IRE1, hits give low values 0.967 | locus YHR094C, strain hxt1, hits give low values 1.01 | locus YHR129C, strain ARP1, hits give low values 1.01 | locus YHR142W, strain chs7, hits give low values 0.973 | locus YHR200W, strain rpn10, hits give low values 1.02 | locus YIL066C, strain RNR3, hits give low values 0.999 | locus YIL073C, strain SPO22, hits give low values 1.05 | locus YIL125W, strain kgd1, hits give low values 0.995 | locus YIR030C, strain dcg1, hits give low values 1.01 | locus YJL092W, strain hpr5, hits give low values 0.995 | locus YJL095W, strain BCK1 (second series), hits give low values 0.999 | locus YJL095W, strain BCK1, hits give low values 1.01 and 0.993 | locus YJL115W, strain asf1, hits give low values 0.987 | locus YJL129C, strain trk1, hits give low values 1.01 | locus YJL134W, strain LCB3, hits give low values 0.989 | locus YJL154C, strain vps35, hits give low values 0.993 | locus YJL164C, strain tpk1, hits give low values 1 | locus YJL166W, strain qcr8, hits give low values 0.999 | locus YJL168C, strain set2, hits give low values 1.01 | locus YJL187C, strain SWE1 (second series), hits give low values 1 | locus YJL187C, strain SWE1, hits give low values 1 | locus YJR043C, strain POL32, hits give low values 1 | locus YJR066W, strain TOR1, hits give low values 0.928 | locus YKL009W, strain mrt4, hits give low values 1.01 | locus YKL068W, hits give low values 1 | locus YKL085W, strain MDH1 (second series), hits give low values 1 | locus YKL085W, strain MDH1, hits give low values 1 | locus YKL160W, strain elf1, hits give low values 1 | locus YKL190W, strain CNB1, hits give low values 0.985 | locus YKR001C, strain vps1, hits give low values 0.996 | locus YKR026C, strain gcn3, hits give low values 0.999 | locus YKR091W, strain srl3, hits give low values 0.997 | locus YLL001W, strain dnm1, hits give low values 0.98 | locus YLL026W, hits give low values 0.999 | locus YLL041C, strain sdh2, hits give low values 1 | locus YLR027C, strain aat2, hits give low values 1 | locus YLR039C, strain RIC1, hits give low values 0.967 | locus YLR058C, strain SHM2, hits give low values 1.01 | locus YLR102C, strain apc9, hits give low values 1.02 | locus YLR113W, strain HOG1, hits give low values 1 | locus YLR221C, strain rsa3, hits give low values 0.955 | locus YLR258W, strain gsy2, hits give low values 0.983 | locus YLR262C, strain YPT6 (second series), hits give low values 1 | locus YLR262C, strain YPT6, hits give low values 0.977 | locus YLR268W, strain sec22, hits give low values 1.03 | locus YLR320W, strain mms22, hits give low values 0.978 | locus YLR330W, strain CHS5, hits give low values 1 | locus YLR342W, strain FKS1 (second series), hits give low values 1 | locus YLR342W, strain FKS1, hits give low values 1 | locus YLR357W, strain rsc2, hits give low values 1.01 | locus YLR370C, strain arc18, hits give low values 0.993 | locus YLR371W, strain rom2, hits give low values 1 | locus YLR384C, strain iki3, hits give low values 0.994 | locus YLR418C, strain cdc73, hits give low values 1.05 | locus YML016C, strain PPZ1, hits give low values 1.01 | locus YML032C, strain rad52, hits give low values 0.999 | locus YML120C, strain ndi1, hits give low values 0.964 | locus YML124C, strain tub3, hits give low values 1.01 | locus YMR058W, strain fet3, hits give low values 1.01 | locus YMR078C, strain ctf18, hits give low values 1.03 | locus YMR125W, strain sto1, hits give low values 0.996 | locus YMR129W, hits give low values 0.999 | locus YMR205C, strain PFK2, hits give low values 0.992 | locus YMR223W, strain ubp8, hits give low values 1.02 | locus YMR231W, strain pep5, hits give low values 1 | [2] 0.983 | locus YNL067W, strain RPL9B, hits give low values 0.995 | locus YNL071W, strain lat1, hits give low values 1 | locus YNL183C, strain NPR1, hits give low values 0.956 | locus YNL209W, strain ssb2, hits give low values 1 | locus YNL233W, strain BNI4, hits give low values 1 | locus YNL248C, strain rpa49, hits give low values 1 | locus YNL250W, strain rad50, hits give low values 1.02 | locus YNL271C, strain bni1, hits give low values 1.02 | locus YNL298W, strain CLA4, hits give low values 1.03 | locus YNL307C, strain MCK1, hits give low values 1.02 | locus YNL322C, strain KRE1 (second series), hits give low values 0.991 | [3] 0.998 | locus YNR049C, strain mso1, hits give low values 1.01 | locus YNR052C, strain pop2, hits give low values 1.02 | locus YOL012C, strain htz1 1.26 | locus YOL147C, strain pex11, hits give low values 1.02 | locus YOR001W, strain rrp6, hits give low values 1.03 | locus YOR061W, strain CKA2, hits give low values 1.01 | locus YOR069W, strain VPS5, hits give low values 0.987 | locus YOR070C, strain gyp1, hits give low values 0.999 | locus YOR080W, strain dia2, hits give low values 0.994 | locus YOR083W, strain WHI5, hits give low values 1 | locus YOR106W, strain vam3, hits give low values 1 | locus YOR136W, strain idh2, hits give low values 1.02 | locus YOR144C, strain elg1, hits give low values 1.01 | locus YOR184W, strain ser1, hits give low values 1.03 | locus YOR231W, strain MKK1, hits give low values 0.983 | locus YOR265W, strain rbl2, hits give low values 0.996 | locus YOR270C, strain vph1, hits give low values 1.01 | locus YOR290C, strain snf2, hits give low values 0.966 | locus YOR316C, strain cot1, hits give low values 1.02 | locus YPL051W, strain arl3, hits give low values 1.01 | locus YPL055C, strain LGE1, hits give low values 0.985 | locus YPL078C, strain atp4, hits give low values 1 | locus YPL106C, strain sse1, hits give low values 0.99 | locus YPL240C, strain hsp82, hits give low values 0.997 | locus YPL256C, strain CLN2, hits give low values 0.982 | locus YPR119W, strain clb2, hits give low values 1.01 | locus YPR141C, strain kar3, hits give low values 1.02 | locus YPR163C, strain tif3, hits give low values 1.02 | locus YPR167C, strain met16, hits give low values 1.02 | strain wtn01, hits give low values 1.03
